# Reference: publication PMC11062922 (Nature Chemical Biology, 2023)
# Like-named read-outs stand apart in the source and are kept apart here.
# Columns and labels:
# CDKL5 = conditions: read-out: apparent Kd, n = 1
# CLK4 = conditions: read-out: apparent Kd, n = 1
# [1] = compound concentrations:100 nM and 1000 nM (sheet 'Lestaurtinib' of Supplementary Table 1),run:Lestaurtinib_02577_R1,Plate:MR016
# [2] = compound concentrations:100 nM and 1000 nM (sheet 'Lestaurtinib' of Supplementary Table 1),run:Lestaurtinib_02577_R2,Plate:MR016
# [3] = compound concentrations:100 nM and 1000 nM (sheet 'Lestaurtinib' of Supplementary Table 1),run:Lestaurtinib_02584_R1,Plate:MR017
# [4] = compound concentrations:100 nM and 1000 nM (sheet 'Lestaurtinib' of Supplementary Table 1),run:Lestaurtinib_02584_R2,Plate:MR017
# [5] = compound concentrations:100 nM and 1000 nM (sheet 'Lestaurtinib' of Supplementary Table 1),run:Lestaurtinib_02584_R3,Plate:MR017
# [6] = compound concentrations:100 nM and 1000 nM (sheet 'Lestaurtinib' of Supplementary Table 1),run:Lestaurtinib_02606_R1,Plate:MR019
# [7] = compound concentrations:100 nM and 1000 nM (sheet 'Lestaurtinib' of Supplementary Table 1),run:Lestaurtinib_02624_R2,Plate:MR020
# [8] = compound concentrations:100 nM and 1000 nM (sheet 'Lestaurtinib' of Supplementary Table 1),run:Lestaurtinib_02766_R3,Plate:MR027
substance,measurement,setting,value
Lestaurtinib,potency estimated from few doses,CDKL5; [1],82.6 nM
same,potency estimated from few doses,CDKL5; [2],144 nM
same,potency estimated from few doses,CDKL5; [3],86.8 nM
same,potency estimated from few doses,CDKL5; [4],37.3 nM
same,potency estimated from few doses,CDKL5; [5],565 nM
same,potency estimated from few doses,"CDKL5; compound concentrations:100 nM and 1000 nM (sheet 'Lestaurtinib' of Supplementary Table 1),run:Lestaurtinib_02601_R1,Plate:MR018",966 nM
same,potency estimated from few doses,"CDKL5; compound concentrations:100 nM and 1000 nM (sheet 'Lestaurtinib' of Supplementary Table 1),run:Lestaurtinib_02601_R2,Plate:MR018",921 nM
same,potency estimated from few doses,"CDKL5; compound concentrations:100 nM and 1000 nM (sheet 'Lestaurtinib' of Supplementary Table 1),run:Lestaurtinib_02601_R3,Plate:MR018",143 nM
same,potency estimated from few doses,CDKL5; [6],58.1 nM
same,potency estimated from few doses,"CDKL5; compound concentrations:100 nM and 1000 nM (sheet 'Lestaurtinib' of Supplementary Table 1),run:Lestaurtinib_02606_R2,Plate:MR019",98.3 nM
same,potency estimated from few doses,"CDKL5; compound concentrations:100 nM and 1000 nM (sheet 'Lestaurtinib' of Supplementary Table 1),run:Lestaurtinib_02624_R1,Plate:MR020",75 nM
same,potency estimated from few doses,CDKL5; [7],137 nM
same,potency estimated from few doses,"CDKL5; compound concentrations:100 nM and 1000 nM (sheet 'Lestaurtinib' of Supplementary Table 1),run:Lestaurtinib_02741_R2,Plate:MR023",695 nM
same,potency estimated from few doses,"CDKL5; compound concentrations:100 nM and 1000 nM (sheet 'Lestaurtinib' of Supplementary Table 1),run:Lestaurtinib_02748_R3,Plate:MR024",149 nM
same,potency estimated from few doses,"CDKL5; compound concentrations:100 nM and 1000 nM (sheet 'Lestaurtinib' of Supplementary Table 1),run:Lestaurtinib_02752_R1,Plate:MR025",225 nM
same,potency estimated from few doses,"CDKL5; compound concentrations:100 nM and 1000 nM (sheet 'Lestaurtinib' of Supplementary Table 1),run:Lestaurtinib_02752_R3,Plate:MR025",226 nM
same,potency estimated from few doses,"CDKL5; compound concentrations:100 nM and 1000 nM (sheet 'Lestaurtinib' of Supplementary Table 1),run:Lestaurtinib_02765_R2,Plate:MR026",212 nM
same,potency estimated from few doses,CDKL5; [8],28.6 nM
same,potency estimated from few doses,"CDKL5; compound concentrations:100 nM and 1000 nM (sheet 'Lestaurtinib' of Supplementary Table 1),run:Lestaurtinib_02795_R2,Plate:MR022",1690 nM
same,potency estimated from few doses,"CDKL5; compound concentrations:100 nM and 1000 nM (sheet 'Lestaurtinib' of Supplementary Table 1),run:Lestaurtinib_02795_R3,Plate:MR022",55.9 nM
same,potency estimated from few doses,"CDKL5; compound concentrations:100 nM and 1000 nM (sheet 'Lestaurtinib' of Supplementary Table 1),run:Lestaurtinib_02802_R2,Plate:MR029",130 nM
same,potency estimated from few doses,"CDKL5; compound concentrations:100 nM and 1000 nM (sheet 'Lestaurtinib' of Supplementary Table 1),run:Lestaurtinib_02896_R1,Plate:MR030",336 nM
same,potency estimated from few doses,"CDKL5; compound concentrations:100 nM and 1000 nM (sheet 'Lestaurtinib' of Supplementary Table 1),run:Lestaurtinib_02896_R2,Plate:MR030",99.8 nM
same,potency estimated from few doses,"CDKL5; compound concentrations:100 nM and 1000 nM (sheet 'Lestaurtinib' of Supplementary Table 1),run:Lestaurtinib_02896_R3,Plate:MR030",1300 nM
same,potency estimated from few doses,"CDKL5; compound concentrations:100 nM and 1000 nM (sheet 'Lestaurtinib' of Supplementary Table 1),run:Lestaurtinib_03172_R1,Plate:MR031",298 nM
same,potency estimated from few doses,"CDKL5; compound concentrations:100 nM and 1000 nM (sheet 'Lestaurtinib' of Supplementary Table 1),run:Lestaurtinib_03172_R3,Plate:MR031",99.7 nM
same,potency estimated from few doses,"CDKL5; compound concentrations:100 nM and 1000 nM (sheet 'Lestaurtinib' of Supplementary Table 1),run:Lestaurtinib_03260_R2,Plate:MR033",460 nM
same,potency estimated from few doses,"CDKL5; compound concentrations:100 nM and 1000 nM (sheet 'Lestaurtinib' of Supplementary Table 1),run:Lestaurtinib_03260_R3,Plate:MR033",730 nM
same,potency estimated from few doses,"CLK4; compound concentrations:100 nM and 1000 nM (sheet 'Lestaurtinib' of Supplementary Table 1),run:Lestaurtinib_02339_R1,Plate:MR001",43.2 nM
same,potency estimated from few doses,"CLK4; compound concentrations:100 nM and 1000 nM (sheet 'Lestaurtinib' of Supplementary Table 1),run:Lestaurtinib_02339_R2,Plate:MR001",51.8 nM
same,potency estimated from few doses,"CLK4; compound concentrations:100 nM and 1000 nM (sheet 'Lestaurtinib' of Supplementary Table 1),run:Lestaurtinib_02339_R3,Plate:MR001",29.6 nM
same,potency estimated from few doses,"CLK4; compound concentrations:100 nM and 1000 nM (sheet 'Lestaurtinib' of Supplementary Table 1),run:Lestaurtinib_02364_R2,Plate:MR002",35.4 nM
same,potency estimated from few doses,"CLK4; compound concentrations:100 nM and 1000 nM (sheet 'Lestaurtinib' of Supplementary Table 1),run:Lestaurtinib_02367_R2,Plate:MR003",78.8 nM
same,potency estimated from few doses,"CLK4; compound concentrations:100 nM and 1000 nM (sheet 'Lestaurtinib' of Supplementary Table 1),run:Lestaurtinib_02367_R3,Plate:MR003",56.1 nM
same,potency estimated from few doses,"CLK4; compound concentrations:100 nM and 1000 nM (sheet 'Lestaurtinib' of Supplementary Table 1),run:Lestaurtinib_02381_R1,Plate:MR004",62.4 nM
same,potency estimated from few doses,"CLK4; compound concentrations:100 nM and 1000 nM (sheet 'Lestaurtinib' of Supplementary Table 1),run:Lestaurtinib_02381_R2,Plate:MR004",34.7 nM
same,potency estimated from few doses,"CLK4; compound concentrations:100 nM and 1000 nM (sheet 'Lestaurtinib' of Supplementary Table 1),run:Lestaurtinib_02381_R3,Plate:MR004",51.1 nM
same,potency estimated from few doses,"CLK4; compound concentrations:100 nM and 1000 nM (sheet 'Lestaurtinib' of Supplementary Table 1),run:Lestaurtinib_02407_R2,Plate:MR005",17 nM
same,potency estimated from few doses,"CLK4; compound concentrations:100 nM and 1000 nM (sheet 'Lestaurtinib' of Supplementary Table 1),run:Lestaurtinib_02407_R3,Plate:MR005",22.9 nM
same,potency estimated from few doses,"CLK4; compound concentrations:100 nM and 1000 nM (sheet 'Lestaurtinib' of Supplementary Table 1),run:Lestaurtinib_02422_R1,Plate:MR006",27.9 nM
same,potency estimated from few doses,"CLK4; compound concentrations:100 nM and 1000 nM (sheet 'Lestaurtinib' of Supplementary Table 1),run:Lestaurtinib_02422_R3,Plate:MR006",48 nM
same,potency estimated from few doses,"CLK4; compound concentrations:100 nM and 1000 nM (sheet 'Lestaurtinib' of Supplementary Table 1),run:Lestaurtinib_02437_R1,Plate:MR007",25 nM
same,potency estimated from few doses,"CLK4; compound concentrations:100 nM and 1000 nM (sheet 'Lestaurtinib' of Supplementary Table 1),run:Lestaurtinib_02437_R2,Plate:MR007",71.7 nM
same,potency estimated from few doses,"CLK4; compound concentrations:100 nM and 1000 nM (sheet 'Lestaurtinib' of Supplementary Table 1),run:Lestaurtinib_02438_R1,Plate:MR008",19.3 nM
same,potency estimated from few doses,"CLK4; compound concentrations:100 nM and 1000 nM (sheet 'Lestaurtinib' of Supplementary Table 1),run:Lestaurtinib_02438_R3,Plate:MR008",141 nM
same,potency estimated from few doses,"CLK4; compound concentrations:100 nM and 1000 nM (sheet 'Lestaurtinib' of Supplementary Table 1),run:Lestaurtinib_02443_R1,Plate:MR009",80.9 nM
same,potency estimated from few doses,"CLK4; compound concentrations:100 nM and 1000 nM (sheet 'Lestaurtinib' of Supplementary Table 1),run:Lestaurtinib_02443_R2,Plate:MR009",75.8 nM
same,potency estimated from few doses,"CLK4; compound concentrations:100 nM and 1000 nM (sheet 'Lestaurtinib' of Supplementary Table 1),run:Lestaurtinib_02473_R1,Plate:MR010",58 nM
same,potency estimated from few doses,"CLK4; compound concentrations:100 nM and 1000 nM (sheet 'Lestaurtinib' of Supplementary Table 1),run:Lestaurtinib_02473_R2,Plate:MR010",35.2 nM
same,potency estimated from few doses,"CLK4; compound concentrations:100 nM and 1000 nM (sheet 'Lestaurtinib' of Supplementary Table 1),run:Lestaurtinib_02482_R2,Plate:MR011",86.4 nM
same,potency estimated from few doses,"CLK4; compound concentrations:100 nM and 1000 nM (sheet 'Lestaurtinib' of Supplementary Table 1),run:Lestaurtinib_02487_R2,Plate:MR012",73.6 nM
same,potency estimated from few doses,"CLK4; compound concentrations:100 nM and 1000 nM (sheet 'Lestaurtinib' of Supplementary Table 1),run:Lestaurtinib_02496_R2,Plate:MR013",98.1 nM
same,potency estimated from few doses,"CLK4; compound concentrations:100 nM and 1000 nM (sheet 'Lestaurtinib' of Supplementary Table 1),run:Lestaurtinib_02496_R3,Plate:MR013",54.4 nM
same,potency estimated from few doses,"CLK4; compound concentrations:100 nM and 1000 nM (sheet 'Lestaurtinib' of Supplementary Table 1),run:Lestaurtinib_02566_R1,Plate:MR014",47.9 nM
same,potency estimated from few doses,"CLK4; compound concentrations:100 nM and 1000 nM (sheet 'Lestaurtinib' of Supplementary Table 1),run:Lestaurtinib_02572_R1,Plate:MR015",74.6 nM
same,potency estimated from few doses,"CLK4; compound concentrations:100 nM and 1000 nM (sheet 'Lestaurtinib' of Supplementary Table 1),run:Lestaurtinib_02572_R2,Plate:MR015",41.6 nM
same,potency estimated from few doses,"CLK4; compound concentrations:100 nM and 1000 nM (sheet 'Lestaurtinib' of Supplementary Table 1),run:Lestaurtinib_02572_R3,Plate:MR015",53.8 nM
same,potency estimated from few doses,CLK4; [1],877 nM
same,potency estimated from few doses,CLK4; [2],830 nM
same,potency estimated from few doses,CLK4; [3],65.8 nM
same,potency estimated from few doses,CLK4; [4],67.9 nM
same,potency estimated from few doses,CLK4; [5],44.4 nM
same,potency estimated from few doses,CLK4; [6],78.2 nM
same,potency estimated from few doses,"CLK4; compound concentrations:100 nM and 1000 nM (sheet 'Lestaurtinib' of Supplementary Table 1),run:Lestaurtinib_02606_R3,Plate:MR019",45.4 nM
same,potency estimated from few doses,CLK4; [7],79.1 nM
same,potency estimated from few doses,"CLK4; compound concentrations:100 nM and 1000 nM (sheet 'Lestaurtinib' of Supplementary Table 1),run:Lestaurtinib_02624_R3,Plate:MR020",55.4 nM
same,potency estimated from few doses,"CLK4; compound concentrations:100 nM and 1000 nM (sheet 'Lestaurtinib' of Supplementary Table 1),run:Lestaurtinib_02724_R2,Plate:MR021",62.7 nM
same,potency estimated from few doses,"CLK4; compound concentrations:100 nM and 1000 nM (sheet 'Lestaurtinib' of Supplementary Table 1),run:Lestaurtinib_02724_R3,Plate:MR021",76.1 nM
same,potency estimated from few doses,"CLK4; compound concentrations:100 nM and 1000 nM (sheet 'Lestaurtinib' of Supplementary Table 1),run:Lestaurtinib_02741_R3,Plate:MR023",62 nM
same,potency estimated from few doses,"CLK4; compound concentrations:100 nM and 1000 nM (sheet 'Lestaurtinib' of Supplementary Table 1),run:Lestaurtinib_02748_R2,Plate:MR024",132 nM
same,potency estimated from few doses,CLK4; [8],69.4 nM
same,potency estimated from few doses,"CLK4; compound concentrations:100 nM and 1000 nM (sheet 'Lestaurtinib' of Supplementary Table 1),run:Lestaurtinib_02768_R2,Plate:MR028",1150 nM
